Reference: PubChem BioAssay AID1159580 (chemical genetic matrix, 2015)
The campaign covered roughly 5,500 compounds. About 2,000 (36%) were called active. Roughly 18% stayed inconclusive and do not appear here. Cut-off read from the data, not from the text of the source: active = normalized growth mostly below about 0.91 (no sharp cut-off); inconclusive = no clear call, values can overlap the other calls; inactive = mostly above about 0.92. The list shows a part of the results.

Assay: chemical genetic growth profiling, strain panel (AID 1159580);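 note: tested at 20 µM; growth read once vehicle control cultures reached saturation at 30 °C; 1 = growth at the plate median or of vehicle wells; lower values mean less growth of the strain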
Conditions: growth OD

Measured: normalized growth

CNC(=O)O/N=C\C(C)(C)SC
inactive: S. cerevisiae deletion strains, locus YJR043C, strain POL32, stronger effect = lower value 1.03 | S. cerevisiae deletion strains, locus YJR075W, strain HOC1, stronger effect = lower value 1.02 | S. cerevisiae deletion strains, locus YKL009W, strain mrt4, stronger effect = lower value 1.02 | S. cerevisiae deletion strains, locus YKL068W, stronger effect = lower value 0.998 | S. cerevisiae deletion strains, locus YKL085W, strain MDH1 (second series), stronger effect = lower value 0.996 | S. cerevisiae deletion strains, locus YKL085W, strain MDH1, stronger effect = lower value 0.996 | S. cerevisiae deletion strains, locus YKL160W, strain elf1, stronger effect = lower value 1 | S. cerevisiae deletion strains, locus YKL190W, strain CNB1, stronger effect = lower value 0.991 | S. cerevisiae deletion strains, locus YKR001C, strain vps1, stronger effect = lower value 1.01 | S. cerevisiae deletion strains, locus YKR026C, strain gcn3, stronger effect = lower value 1 | S. cerevisiae deletion strains, locus YKR091W, strain srl3, stronger effect = lower value 1 | S. cerevisiae deletion strains, locus YLL001W, strain dnm1, stronger effect = lower value 0.988 | S. cerevisiae deletion strains, locus YLL026W, stronger effect = lower value 0.997 | S. cerevisiae deletion strains, locus YLL041C, strain sdh2, stronger effect = lower value 1 | S. cerevisiae deletion strains, locus YLR027C, strain aat2, stronger effect = lower value 1.01 | S. cerevisiae deletion strains, locus YLR039C, strain RIC1, stronger effect = lower value 1.02 | S. cerevisiae deletion strains, locus YLR058C, strain SHM2, stronger effect = lower value 1.01 | S. cerevisiae deletion strains, locus YLR102C, strain apc9, stronger effect = lower value 0.986 | S. cerevisiae deletion strains, locus YLR221C, strain rsa3, stronger effect = lower value 1.01 | S. cerevisiae deletion strains, locus YLR258W, strain gsy2, stronger effect = lower value 0.996 | S. cerevisiae deletion strains, locus YLR262C, strain YPT6 (second series), stronger effect = lower value 1.01 | S. cerevisiae deletion strains, locus YLR262C, strain YPT6, stronger effect = lower value 1.06 | S. cerevisiae deletion strains, locus YLR268W, strain sec22, stronger effect = lower value 0.991 | S. cerevisiae deletion strains, locus YLR320W, strain mms22, stronger effect = lower value 0.999 | S. cerevisiae deletion strains, locus YLR330W, strain CHS5, stronger effect = lower value 1.01 | S. cerevisiae deletion strains, locus YLR342W, strain FKS1 (second series), stronger effect = lower value 1 | S. cerevisiae deletion strains, locus YLR342W, strain FKS1, stronger effect = lower value 1 | S. cerevisiae deletion strains, locus YLR357W, strain rsc2, stronger effect = lower value 0.986 | S. cerevisiae deletion strains, locus YLR370C, strain arc18, stronger effect = lower value 1.01 | S. cerevisiae deletion strains, locus YLR371W, strain rom2, stronger effect = lower value 0.978 | S. cerevisiae deletion strains, locus YLR384C, strain iki3, stronger effect = lower value 0.991 | S. cerevisiae deletion strains, locus YLR418C, strain cdc73, stronger effect = lower value 1.01 | S. cerevisiae deletion strains, locus YML016C, strain PPZ1, stronger effect = lower value 1.01 | S. cerevisiae deletion strains, locus YML032C, strain rad52, stronger effect = lower value 0.993 | S. cerevisiae deletion strains, locus YML120C, strain ndi1, stronger effect = lower value 1.01 | S. cerevisiae deletion strains, locus YML124C, strain tub3, stronger effect = lower value 0.996 | S. cerevisiae deletion strains, locus YMR058W, strain fet3, stronger effect = lower value 1.01 | S. cerevisiae deletion strains, locus YMR078C, strain ctf18, stronger effect = lower value 0.992 | S. cerevisiae deletion strains, locus YMR125W, strain sto1, stronger effect = lower value 0.996 | S. cerevisiae deletion strains, locus YMR129W, stronger effect = lower value 1.01 | S. cerevisiae deletion strains, locus YMR205C, strain PFK2, stronger effect = lower value 0.975 | S. cerevisiae deletion strains, locus YMR223W, strain ubp8, stronger effect = lower value 0.995 | S. cerevisiae deletion strains, locus YMR231W, strain pep5, stronger effect = lower value 1 | S. cerevisiae deletion strains, locus YMR263W, strain SAP30, stronger effect = lower value 1.01 | S. cerevisiae deletion strains, locus YMR307W, strain GAS1, stronger effect = lower value 1.02 | S. cerevisiae deletion strains, locus YNL067W, strain RPL9B, stronger effect = lower value 1.01 | S. cerevisiae deletion strains, locus YNL071W, strain lat1, stronger effect = lower value 1.01 | S. cerevisiae deletion strains, locus YNL128W, strain TEP1, stronger effect = lower value 1.01 | S. cerevisiae deletion strains, locus YNL153C, strain GIM3, stronger effect = lower value 1 | S. cerevisiae deletion strains, locus YNL209W, strain ssb2, stronger effect = lower value 1.01 | S. cerevisiae deletion strains, locus YNL233W, strain BNI4, stronger effect = lower value 1.02 | S. cerevisiae deletion strains, locus YNL248C, strain rpa49, stronger effect = lower value 0.992 | S. cerevisiae deletion strains, locus YNL250W, strain rad50, stronger effect = lower value 0.989 | S. cerevisiae deletion strains, locus YNL271C, strain bni1, stronger effect = lower value 0.992 | S. cerevisiae deletion strains, locus YNL298W, strain CLA4, stronger effect = lower value 0.983 | S. cerevisiae deletion strains, locus YNL307C, strain MCK1, stronger effect = lower value 0.989 | S. cerevisiae deletion strains, locus YNL322C, strain KRE1 (second series), stronger effect = lower value 0.999 | S. cerevisiae deletion strains, locus YNL322C, strain KRE1, stronger effect = lower value 1.01 | S. cerevisiae deletion strains, locus YNR049C, strain mso1, stronger effect = lower value 1 | S. cerevisiae deletion strains, locus YNR052C, strain pop2, stronger effect = lower value 0.987 | S. cerevisiae deletion strains, locus YOL006C, strain TOP1, stronger effect = lower value 1.1 | S. cerevisiae deletion strains, locus YOL012C, strain htz1 0.971 | S. cerevisiae deletion strains, locus YOL147C, strain pex11, stronger effect = lower value 0.981 | S. cerevisiae deletion strains, locus YOR001W, strain rrp6, stronger effect = lower value 1.01 | S. cerevisiae deletion strains, locus YOR061W, strain CKA2, stronger effect = lower value 1 | S. cerevisiae deletion strains, locus YOR069W, strain VPS5, stronger effect = lower value 0.998 | S. cerevisiae deletion strains, locus YOR070C, strain gyp1, stronger effect = lower value 1 | S. cerevisiae deletion strains, locus YOR080W, strain dia2, stronger effect = lower value 0.996 | S. cerevisiae deletion strains, locus YOR083W, strain WHI5, stronger effect = lower value 0.999 | S. cerevisiae deletion strains, locus YOR106W, strain vam3, stronger effect = lower value 0.996 | S. cerevisiae deletion strains, locus YOR136W, strain idh2, stronger effect = lower value 1.01 | S. cerevisiae deletion strains, locus YOR144C, strain elg1, stronger effect = lower value 0.983 | S. cerevisiae deletion strains, locus YOR184W, strain ser1, stronger effect = lower value 1 | S. cerevisiae deletion strains, locus YOR265W, strain rbl2, stronger effect = lower value 1.03 | S. cerevisiae deletion strains, locus YOR270C, strain vph1, stronger effect = lower value 1 | S. cerevisiae deletion strains, locus YOR290C, strain snf2, stronger effect = lower value 0.994 | S. cerevisiae deletion strains, locus YOR316C, strain cot1, stronger effect = lower value 0.987 | S. cerevisiae deletion strains, locus YPL051W, strain arl3, stronger effect = lower value 1 | S. cerevisiae deletion strains, locus YPL055C, strain LGE1, stronger effect = lower value 1.05 | S. cerevisiae deletion strains, locus YPL078C, strain atp4, stronger effect = lower value 1 | S. cerevisiae deletion strains, locus YPL106C, strain sse1, stronger effect = lower value 0.996 | S. cerevisiae deletion strains, locus YPL240C, strain hsp82, stronger effect = lower value 1.01 | S. cerevisiae deletion strains, locus YPL241C, strain CIN2, stronger effect = lower value 0.999 | S. cerevisiae deletion strains, locus YPR119W, strain clb2, stronger effect = lower value 0.986 | S. cerevisiae deletion strains, locus YPR141C, strain kar3, stronger effect = lower value 0.996 | S. cerevisiae deletion strains, locus YPR163C, strain tif3, stronger effect = lower value 0.983 | S. cerevisiae deletion strains, locus YPR167C, strain met16, stronger effect = lower value 0.99 | S. cerevisiae deletion strains, strain wtn01, stronger effect = lower value 0.997 | S. cerevisiae strains, strain wild type, stronger effect = lower value 1
